Screens from PubChem BioAssay.
Only some compounds are listed: those with a hit (about 2.2% of all), similar ones and a draw of the others.
aSyn rescue – qHTS of alpha-syn Inhibitors; Potency, µM (highest dose often 46.1 µM), for the others: at the top dose growth rescue (activation), actives largely listed as activators; 0.14% of 370,000 active; Yeast expressing alpha-synuclein, growth rescue, BacTiter-Glo, 24 h; note: % of control where 0% means no effect; nearly all actives have a fitted effect of over 65% in size
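Rescue of yeast growth: cells expressing toxic alpha-synuclein, induced in galactose at OD600 0.02, incubated with compound 24 h at 30 C. ATP luminescence quantified growth; inhibitors of toxicity appear as activators.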
Abeta rescue – qHTS for compounds that reverse cellular toxicity of Amyloid beta (A-beta) peptide in yeast: Primary Screen | Potency, µM (highest dose often 46.1 µM), hits mostly activators | 0.063% of 410,000 active | yeast expressing A-beta42, growth rescue, OD600, 48 h; response scale: 0% DMSO, 100% iron-clioquinol control | AID 1347071, 2019; note: nearly all actives have a fitted effect of over 55% in size
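Yeast A-beta toxicity model in growth medium with pinned compounds, 48 h at 30 C; growth read as absorbance at 600 nm. Normalized to FeCl3/clioquinol equimolar mix (positive) and DMSO (negative).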
Mito fusion yeast – qHTS Assay for Small Molecule Inhibitors of Mitochondrial Division or Activators of Mitochondrial Fusion | S. cerevisiae fusion-defective mutant growth rescue, CellTiterGlo 48 h | Potency, µM (doses to about 46.1 µM), inactives show at the top dose growth rescue (activation), hits mostly activators | 0.23% of 320,000 active | AID 485298, 2010; note: % of control where 0% means no effect; nearly all actives have a fitted effect of over 45% in size
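Growth-rescue viability read-out: after 48 h at the non-permissive 37C in glycerol/ethanol YPEG, yeast mitochondrial fusion mutants are measured by CellTiterGlo luminescence; compounds (23 nl pinned per well) restoring growth score as division inhibitors or fusion activators.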
TDP43 rescue – qHTS of TDP-43 Inhibitors | TDP-43 expressing yeast growth rescue, BacTiter-Glo, 24 h | Potency, µM (series often up to 46.1 µM), without a hit: at the highest dose growth rescue (activation), hits mostly activators | 1.8% of 410,000 active | AID 652104, 2013; note: % of control where 0% means no effect; nearly all actives have a fitted effect of over 50% in size
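Growth rescue of TDP-43-toxic yeast measured as ATP luminescence (BacTiter-Glo). Cells grown to mid-log in raffinose, induced in galactose at OD600=0.02, exposed to compound 24 hr at 30 deg C.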
ERG Ets-DNA blk – qHTS for Small Molecule Inhibitors of the ERG Ets/DNA interaction; Transcriptional regulator ERG (Homo sapiens), P11308; fluorescence polarization, His-ERG Ets domain / labelled DNA; Potency, µM (series often up to 76.9 µM), without a hit: at the highest dose FP activity, negative = inhibition, usual class: inhibitors; 0.028% of 370,000 active; AID 624246, 2012; active = well fitted inhibition curve with a large enough effect in the polarisation, with a control signal flat; inconclusive = small, poorly fitted or top-dose-only effect, or effect the other way, or a change in a side signal; inactive = no such curve, though single readings can be large or run the other way; the % refers to the polarisation;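 note: polarization taken with two DNA probes labelled with fluorescein and Texas red; % of control where 0% means no effect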
Target sequence (P11308 whole entry, looked up, the tested form may be a part): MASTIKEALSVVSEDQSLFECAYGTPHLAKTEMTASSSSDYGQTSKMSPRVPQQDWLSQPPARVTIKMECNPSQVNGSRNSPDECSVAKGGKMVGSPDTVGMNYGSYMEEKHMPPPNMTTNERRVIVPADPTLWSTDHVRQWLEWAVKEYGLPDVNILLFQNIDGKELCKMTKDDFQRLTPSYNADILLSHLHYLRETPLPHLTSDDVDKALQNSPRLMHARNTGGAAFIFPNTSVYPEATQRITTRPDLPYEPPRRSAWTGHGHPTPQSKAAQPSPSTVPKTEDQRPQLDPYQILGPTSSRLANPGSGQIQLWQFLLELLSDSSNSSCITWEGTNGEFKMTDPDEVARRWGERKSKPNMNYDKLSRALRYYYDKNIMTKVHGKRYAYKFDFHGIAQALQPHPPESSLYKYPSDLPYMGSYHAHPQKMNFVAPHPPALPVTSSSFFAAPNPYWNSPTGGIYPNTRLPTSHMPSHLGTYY
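His-tagged ERG Ets domain (1 uM in the protein solution; 300mM KCl, 50mM Tris-HCl, 1mM EDTA, 1mM DTT, pH 7.5) received compound, then a probe mix of 5 nM fluorescein-DNA and 100nM Texas-615-DNA. Fluorescence polarization was read for both dyes.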
FUS yeast rescue – qHTS for Suppressors of FUS Proteinopathy: Primary screen using FUS-linked yeast assay | S. cerevisiae FUS-expressing, growth rescue, OD600, 24 h | Potency, µM (series often up to 76.6 µM), most hits filed as activators | 0.24% of 390,000 active;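 note: plate controls were DMSO vehicle for no effect and reference control for full effect; nearly all actives have a fitted effect of over 55% in size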
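Yeast FUS proteinopathy model; galactose-induced FUS (2%), starting OD 0.005. Cpds in dilution series, 24hr, 30C, 99% humidity. Abs 600 nm growth. Pos ctrl CP55940 (top 92uM final); neg ctrl DMSO.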
Numbers without * were called inactive; i = inactive; ? = inconclusive; . = not tested or not shown; ! = not confirmed by another sample. Unless noted, calls come from the whole dose curve; as a rule, active = well fitted curve in the direction sought with a large enough effect; inconclusive = small, poorly fitted or top-dose-only effect, or another doubt; inactive = no such curve, though single readings can be large; an effect the other way counts as inactive or inconclusive. Potency is the fitted concentration of half-maximal effect.

SMILES	aSyn rescue	Abeta rescue	Mito fusion yeast	TDP43 rescue	ERG Ets-DNA blk	FUS yeast rescue
CCc1c(C)nc2ncnn2c1Nc1ccc(C)cc1	22.9%	i	-1.3%	?	-10.5%	i
CC1=C(C#N)C(=O)NC(=O)/C1=C\c1ccc(-c2ccc(C)cc2[N+](=O)[O-])o1	4.8%	i	0.7%	31.6µM*	6.3%	i
Cn1c(=O)oc2cc(S(=O)(=O)N3CCN(c4cccc(C(F)(F)F)c4)CC3)ccc21	.	.	.	.	.	i
CC1=C(C(=O)N2CCCCCC2)CC(CC(=O)NCCCN(C)C)C(=O)N1CCCN1CCCC1=O (configuration not stated)	.	.	.	19.5%	.	i
Cc1cc(NCc2ccccn2)n2nc(C)c(-c3ccc(Cl)cc3)c2n1	3.5%	i	8.4%	7.08µM*	2.3%	i
CCOC(=O)/C(C#N)=C1/SC(C)C(=O)N1c1ccc(Br)cc1 (configuration not stated)	-0.3%	i	-0.4%	0.0%	4.5%	22.4µM*
COc1ccc(NC(=O)c2cc(C3CCCCN3C(=O)c3ccccc3)on2)c(C)c1 (configuration not stated)	1.9%	i	.	?	.	i
CCOC(=O)CSc1nc2sc(C)c(C)c2c(=O)n1C	0.0%	i	0.7%	11.2µM*	-9.8%	i
CC(C)CCn1c(/C=C/c2ccccc2)nc2ccccc21	.	i	.	14.1µM*	7.4%	i
CCCc1cc(N2CCN(c3ccccc3F)CC2)n2cnnc2n1	.	i	.	20µM*	-0.2%	i
CCCCNC(=O)c1cnc2sc(N3CCCCCC3)nn2c1=O	.	i	.	12.0%	2.6%	i
COc1ccc(NC(=O)Cn2ccn(-c3ccc(C)c(C)c3)c(=O)c2=O)cc1Cl	.	i	.	14.6%	3.0%	i
O=C(CCc1ccccc1)N(Cc1cccnc1)c1nc2c(F)cccc2s1	.	i	.	15.8µM*	3.1%	i
O=C(NCc1ccccc1Cl)c1cccc(C(F)(F)F)c1	7.4%	i	4.8%	35.5µM*	-6.7%	i
O=C(Nc1ccc(F)c(Cl)c1)Nc1csc2ccccc12	-19.3%	i	-5.8%	-7.9%	10.5%	i
Clc1cccc(Cl)c1CON/C=N/c1ncnc2sccc12	4.8%	i	1.0%	-0.5%	-1.5%	i
Cc1nn(-c2ccccc2)c(OC(=O)C(C)(C)C)c1Sc1ccccc1	.	i	.	?	-5.7%	i
Cc1csc(NC(=O)c2ccc(C)c([N+](=O)[O-])c2)n1	-10.2%	i	-3.0%	20µM*	.	.
CCOC(=O)Cc1cc(=O)[nH]n(-c2ccccc2)c1=O	-1.4%	i	.	-18.9%	6.3%	i
C/C=C1\NC(=O)[C@H](C)NC(=O)[C@@H](NC(=O)[C@@H](Cc2ccc(O)cc2)NC(=O)[C@@H](NC(=O)/C(C)=C/C)C(C)C)[C@@H](C)OC(=O)[C@H](CCCCc2ccc(O)cc2)NC(=O)[C@@H](CCC(=O)OC)NC1=O	1.3%	i	.	0.0%	.	?
CCCS(=O)(=O)N1CC(=O)N(c2ccc(C)c(Cl)c2)C(C)(C(=O)NC2CCCCCC2)C1 (configuration not stated)	.	i	.	-9.9%	-3.5%	i
COc1cccc(NC(=O)CN2CCSc3ccccc32)c1	12.1%	i	-2.4%	22.4µM*	5.6%	i
COc1ccc(NC(=O)CCCc2nnc3n(C(C)C)c(=O)c4sccc4n23)cc1Cl	.	i	.	12.3%	-0.3%	i
COC(=O)c1sc(NC(=O)COc2c(C)cccc2C)nc1C	9.7%	i	16.6%	20µM*	2.6%	i
COc1ccc(S(=O)(=O)N2CCCCC2)cc1NC(=S)Nc1cccc(Cl)c1C	0.9%	i	3.6%	-6.3%	11.3%	2.82µM*
Clc1ccccc1CSc1nncn1NC/C=C/c1ccccc1	22.8%	i	22.4µM*	0.0%	-2.1%	.
